The source of these data is PubChem BioAssay.

Assay [1] can be described thus: E. coli DRC41 culture turbidity changes, primary screen, E. coli filamentation inducer project, strain DRC41, OD650, 48 h (AID 1152).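 Further: E. coli MC1000 strain DRC41 lacking acrAB efflux pump and sulA.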 The settings on record: E. coli DRC41 (acrAB sulA), higher = more signal, called active from +8 up or from −8 down.
Assay [2] can be described thus: small-molecule binders of probe aLefty1, primary screen, biochemical, small-molecule microarray, 635/667 nm fluorescence (AID 1153).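 Further: score merges spot fluorescence with signal-to-noise ratio from the scanned slide images.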 The settings on record: higher = more signal.
Assay [3] can be described thus: PSAC antagonists in infected red cells, primary screen, cell-based, P. falciparum Indochina, OD700, 1 h (AID 1154). The settings on record: P. falciparum Indochina infected RBC osmotic lysis, higher = more signal, called active from +8 up or from −8 down.
The nature of assay [4]: PSAC antagonists in infected red cells, primary screen, cell-based, P. falciparum Indochina, OD700, 2 h (AID 1155).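 Further: lysis reports solute entry through the parasite surface anion channel PSAC; channel blockers reduce lysis of infected cells.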 The settings on record: P. falciparum Indochina infected erythrocytes, osmotic lysis OD700; higher = more signal, called active from +8 up or from −8 down.
Assay [5] can be described thus: osmotic lysis modulators in infected erythrocytes, primary screen, PSAC antagonist project, cell-based, P. falciparum Indochina, OD700, 3 h (AID 1156). The settings on record: higher = more signal, called active from +8 up or from −8 down.
A short description of assay [6]: PSAC antagonists in infected red cells, primary screen, cell-based, P. falciparum Indochina, OD700, 18 h (AID 1157). The settings on record: P. falciparum Indochina infected erythrocytes, osmotic lysis OD700, 18 h; higher = more signal, called active from +8 up or from −8 down.
Assay [7] in a line: modulators of S6 phosphorylation in cells, primary screen, cell-based, A549, cytoblot, luminescence, serum-stimulated (AID 1158).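 Further: serum-stimulated A549 lung adenocarcinoma cells; signal is phosphorylated S6 detected by cytoblot immunostaining with HRP secondary.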 The settings on record: A549 phospho-S6 cytoblot, 5 h, higher = more signal.
Assay [8] addresses NADPH oxidase 2 (Homo sapiens) (UniProt P04839). Briefly: NOX2-dependent H2O2 signal modulators, primary screen, NOX inhibitor project, cell-based, HEK293-NOX2, PMA-stimulated, Amplex Red fluorescence (AID 1159). Further: test concentration not given here. The settings on record: 45 min, higher = more signal, called active from +8 up or from −8 down.
For assay [9], the target named is NADPH oxidase 4 (Homo sapiens) (UniProt Q9NPH5). Kind of assay: NOX4-dependent H2O2 signal modulators, primary screen, NOX inhibitor project, cell-based, HEK293-NOX4, tetracycline-induced, Amplex Red fluorescence (AID 1160). The settings on record: 45 min, higher = more signal, called active from +8 up or from −8 down.
Chain of NADPH oxidase 4 (Homo sapiens) (Q9NPH5 whole entry, looked up): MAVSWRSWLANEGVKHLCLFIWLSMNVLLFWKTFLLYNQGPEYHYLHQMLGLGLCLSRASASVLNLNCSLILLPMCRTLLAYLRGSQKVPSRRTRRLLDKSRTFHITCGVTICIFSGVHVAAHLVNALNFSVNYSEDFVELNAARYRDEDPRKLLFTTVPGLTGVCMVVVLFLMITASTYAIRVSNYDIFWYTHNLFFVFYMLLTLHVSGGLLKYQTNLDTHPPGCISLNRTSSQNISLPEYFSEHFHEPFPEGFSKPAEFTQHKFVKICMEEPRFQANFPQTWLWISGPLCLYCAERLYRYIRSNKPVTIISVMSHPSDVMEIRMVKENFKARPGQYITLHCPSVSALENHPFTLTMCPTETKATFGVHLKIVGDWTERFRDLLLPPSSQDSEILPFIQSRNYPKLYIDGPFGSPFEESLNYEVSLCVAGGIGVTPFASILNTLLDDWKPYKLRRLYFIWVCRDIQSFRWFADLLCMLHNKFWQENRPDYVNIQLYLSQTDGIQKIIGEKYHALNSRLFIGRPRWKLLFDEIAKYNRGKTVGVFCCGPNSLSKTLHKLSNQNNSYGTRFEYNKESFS
Assay [10] concerns the target NADPH oxidase 5 (Homo sapiens) (UniProt Q96PH1). Kind of assay: NOX5-dependent H2O2 signal modulators, primary screen, NOX inhibitor project, cell-based, HEK293-NOX5, Amplex Red fluorescence (AID 1161). The settings on record: HEK293-NOX5, ionomycin, 45 min, higher = more signal.
Assay [11] is described as follows: A549 cell viability effects, profiling panel, calcein-AM fluorescence, 48 h, basal (AID 1162). Further: test concentration not given here. The settings on record: higher = more signal.
Assay [12] can be described thus: adipocyte viability effects, profiling panel, cell-based, 3T3-L1 adipocytes, calcein-AM fluorescence, 48 h, basal (AID 1163). Further: test concentration not given here. The settings on record: 3T3-L1 adipocytes viability, higher = more signal.
The nature of assay [13]: HepG2 cell viability effects, profiling panel, calcein-AM fluorescence, 48 h, basal (AID 1164). Further: test concentration not given here. The settings on record: higher = more signal.
Assay [14] is described as follows: MM1S cell viability effects, profiling panel, calcein-AM fluorescence, 48 h, basal (AID 1165).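 Further: viability of MM1S multiple myeloma cells under basal unstimulated conditions; test concentration not given here.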 The settings on record: higher = more signal.
The nature of assay [15]: basal RPMI8226 viability, no added stimulus, profiling panel, cell-based, calcein-AM fluorescence, 48 h, PK04 Diversity Set (AID 1166).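 Further: cells grown under basal conditions without added stimulus; test concentration not given here.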 The settings on record: RPMI8226 myeloma viability, higher = more signal.
Assay [16] in a line: basal HepG2 mitochondrial membrane potential changes, profiling panel, cell-based, JC-1 fluorescence, 24 h, 100 nL compound (AID 1167). Further: test concentration not given here. The settings on record: higher = more signal.
Assay [17] can be described thus: basal 3T3-L1 adipocyte mitochondrial potential changes, profiling panel, cell-based, JC-1 fluorescence, 3T3-L1 adipocytes, 24 h, 100 nL compound (AID 1168). Further: test concentration not given here. The settings on record: JC-1 mitochondrial fluorescence, higher = more signal, called active from +8 up or from −8 down.
The nature of assay [18]: basal RPMI8226 mitochondrial membrane potential changes, profiling panel, cell-based, JC-1 fluorescence, 24 h, 100 nL compound (AID 1169). Further: test concentration not given here. The settings on record: RPMI8226 myeloma, JC-1 mitochondrial potential fluorescence, higher = more signal.
The nature of assay [19]: basal MM1S mitochondrial membrane potential changes, profiling panel, cell-based, JC-1 fluorescence, 24 h, 100 nL compound (AID 1170). Further: test concentration not given here. The settings on record: higher = more signal.
Assay [20] is described as follows: A549 lung cancer cell viability effects, profiling panel, resazurin fluorescence, 24 h, PK04 Diversity Set (AID 1171). Further: test concentration not given here. The settings on record: higher = more signal, called active from +8 up or from −8 down.

Activity calls are given as the source filed them.

Chain of NADPH oxidase 2 (Homo sapiens) (P04839 whole entry, looked up): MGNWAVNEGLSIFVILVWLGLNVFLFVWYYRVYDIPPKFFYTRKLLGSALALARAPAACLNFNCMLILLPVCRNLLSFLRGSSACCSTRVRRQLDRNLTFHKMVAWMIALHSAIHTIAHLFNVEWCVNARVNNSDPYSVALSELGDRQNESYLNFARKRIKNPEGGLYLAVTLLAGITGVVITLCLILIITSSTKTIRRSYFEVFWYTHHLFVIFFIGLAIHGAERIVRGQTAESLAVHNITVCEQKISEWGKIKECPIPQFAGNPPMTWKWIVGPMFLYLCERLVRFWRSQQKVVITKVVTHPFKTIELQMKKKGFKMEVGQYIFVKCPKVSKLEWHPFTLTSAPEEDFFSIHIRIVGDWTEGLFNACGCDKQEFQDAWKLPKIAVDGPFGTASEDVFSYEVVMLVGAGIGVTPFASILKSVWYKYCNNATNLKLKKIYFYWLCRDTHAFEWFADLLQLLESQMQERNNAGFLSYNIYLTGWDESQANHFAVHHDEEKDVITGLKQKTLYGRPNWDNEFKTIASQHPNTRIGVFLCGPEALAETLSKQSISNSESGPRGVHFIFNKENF
Chain of NADPH oxidase 5 (Homo sapiens) (Q96PH1 whole entry, looked up): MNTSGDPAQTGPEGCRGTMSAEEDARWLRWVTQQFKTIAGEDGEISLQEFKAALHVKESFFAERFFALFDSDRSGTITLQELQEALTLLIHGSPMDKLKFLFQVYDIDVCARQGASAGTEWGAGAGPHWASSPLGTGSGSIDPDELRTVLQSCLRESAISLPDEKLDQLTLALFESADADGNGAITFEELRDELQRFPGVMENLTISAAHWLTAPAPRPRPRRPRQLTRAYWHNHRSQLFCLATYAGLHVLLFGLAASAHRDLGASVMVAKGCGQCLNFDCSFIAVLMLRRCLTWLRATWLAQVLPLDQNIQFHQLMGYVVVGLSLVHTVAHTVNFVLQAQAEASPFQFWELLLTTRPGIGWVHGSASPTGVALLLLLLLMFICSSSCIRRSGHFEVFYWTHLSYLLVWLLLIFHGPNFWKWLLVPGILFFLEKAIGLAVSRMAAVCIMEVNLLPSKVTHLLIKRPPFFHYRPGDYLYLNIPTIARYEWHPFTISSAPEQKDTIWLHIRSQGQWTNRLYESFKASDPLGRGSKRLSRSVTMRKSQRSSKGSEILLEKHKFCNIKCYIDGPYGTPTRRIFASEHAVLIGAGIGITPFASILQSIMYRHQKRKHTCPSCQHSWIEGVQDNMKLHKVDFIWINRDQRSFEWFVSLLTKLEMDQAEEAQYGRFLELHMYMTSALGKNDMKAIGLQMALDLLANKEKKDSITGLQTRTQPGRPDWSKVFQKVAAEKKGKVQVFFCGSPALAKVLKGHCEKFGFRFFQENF

For the compound `O=C1O[C@@H](c2ccccc2)[C@@H](c2ccccc2)N2[C@@H](c3ccc(O)cc3)[C@]3(C(=O)Nc4ccc(C#CCCO)cc43)[C@@H](C(=O)N3CCCCCCC3)[C@H]12`, the z-score in assay [1] is -0.681 (inactive); in assay [3] it was 1.27 (inactive); in assay [4], 0.654 (inactive); in assay [5], -0.69 (inactive); in assay [6], 0.541 (inactive); in assay [7] it was -0.364. In addition, the z-score was 1.15 (inactive) in [8]; 0.277 (inactive) in assay [9]; 1.47 in assay [10]; 0.498 in assay [11]; 0.93 in [12]; -0.284 in [13]. The z-score in assay [14] was 0.59; in assay [15], -1.24; in [16] it was -1.06; in assay [17] it was -0.585 (inactive); in assay [18], -0.185; in assay [19] it was 0.129. In assay [20], the z-score is 0.254 (inactive). The composite z-score in assay [2] worked out at 2.4.
`Cc1cccc(/C=C/C=O)c1`: the z-score in assay [1] is 0.595 (inactive); in assay [3], 0.118 (inactive); in assay [4], -0.557 (inactive); in assay [5], 0.565 (inactive); in assay [6], -0.212 (inactive); in assay [7] it was -0.57. In addition, the z-score in [8] was -0.0862 (inactive); in [9] it was 0.0658 (inactive); in [10], 1.56; in [11] it was 0.175; in assay [12] it was -0.49; in [13], 0.486. Besides, the z-score in assay [14] is -0.127; in assay [15], -0.46; in [16] it was 0.895; in [17] it was 0.898 (inactive); in assay [18], -0.691; in assay [19], -0.313. For the same compound, in assay [20], the z-score was 0.0956 (inactive). This compound returned a composite z-score in [2] of -0.0479.
As for `O=C(NCC(O)CO)[C@]1(CCS(=O)(=O)c2ccccc2)N=C(c2ccc(OCCCO)cc2)O[C@@H]1c1ccccc1` (stereo not given in full), the z-score in assay [1] was -0.374 (inactive); in [3] it was 25.6 (active); in assay [4], 6.78 (inactive); in [5], 1.61 (inactive); in [6], 0.987 (inactive); in assay [7], -0.516. In addition, the z-score in assay [8] was 1.4 (inactive); in assay [9], 0.762 (inactive); in assay [10], -0.186; in [11], -0.206; in [12] it was -0.13; in assay [13], -0.635. Moreover, the z-score is -0.37 in assay [14]; -0.33 in assay [15]; 0.22 in assay [16]; -1.3 (inactive) in [17]; -0.213 in [18]; -0.824 in assay [19]. Also, in [20], the z-score is 0.562 (inactive). In addition, the composite z-score in assay [2] stood at 0.0371.
As to `O=C1C2C=CC(C(O)c3ccccn3)N(Nc3ccccc3F)C2C(=O)N1c1ccccc1` (stereo not given), the z-score in [1] was -0.882 (inactive); in assay [3], 0.671 (inactive); in assay [4], 0.571 (inactive); in assay [5], 0.42 (inactive); in [6], 1.19 (inactive); in assay [7] it was -0.725. Also, the z-score was -1.63 (inactive) in assay [8]; -3.57 (inactive) in assay [9]; -1.54 in [10]; -0.922 in assay [11]; -1.12 in assay [12]; 1.04 in assay [13]. The z-score is -0.211 in [14]; -0.217 in assay [15]; -0.793 in assay [16]; 0.608 (inactive) in assay [17]; -0.196 in assay [18]; -0.541 in [19]. The z-score in assay [20] is -0.52 (inactive). Also, in assay [2], the composite z-score was -0.133.
Consider `CCN(CC)c1ccc(N2CC=CC34O[C@@H]5/C=C\CCC(C)OC(=O)C5[C@H]3C(=O)N(CCCCCCO)[C@@H]4C2=O)cc1` (stereo not given in full), for which the z-score in assay [1] is 0.699 (inactive); in assay [3], -0.37 (inactive); in assay [4], 0.0486 (inactive); in assay [5] it was -0.383 (inactive); in assay [6], 0.33 (inactive); in [7], 1.35. Also, the z-score was -0.315 (inactive) in assay [8]; -0.0195 (inactive) in assay [9]; 0.813 in assay [10]; 1.21 in assay [11]; -1.09 in assay [12]; 0.674 in assay [13]. Besides, the z-score is 1.57 in assay [14]; 0.153 in assay [15]; 1.25 in assay [16]; -1.02 (inactive) in assay [17]; 0.0282 in assay [18]; 0.846 in assay [19]. The z-score in [20] was 0.606 (inactive). This compound also came in with a composite z-score in assay [2] of -0.464.
Regarding `[N-]=[N+]=NCc1ccccc1C[C@]1(C(N)=O)N=C(c2ccc(OCCCO)cc2)O[C@H]1c1ccccc1N=[N+]=[N-]`, the z-score in assay [1] is 0.125 (inactive); in assay [3], 34.1 (active); in assay [4] it was 32.7 (active); in assay [5] it was 2.52 (inactive); in [6], 3.39 (inactive); in assay [7] it was -0.59. The z-score is -3.15 (inactive) in assay [8]; -0.457 (inactive) in assay [9]; -2.02 in assay [10]; -0.169 in [11]; 0.0873 in [12]; -0.153 in assay [13]. The z-score in [14] is -2.05; in [15], -1.55; in assay [16], -0.727; in assay [17], -1.38 (inactive); in assay [18], -1.04; in assay [19], -0.649. Moreover, in assay [20], the z-score was -0.38 (inactive). In assay [2], this compound gave a composite z-score of 0.588.
Turning to `Cc1ccc(N2C(=O)c3ccccc3[C@@H](C(=O)NCC(C)C)[C@@H]2c2ccc(CO)cc2)nc1`, the z-score in [1] was 0.569 (inactive); in [3], 3.15 (inactive); in assay [4], 0.48 (inactive); in assay [5] it was 1.38 (inactive); in assay [6] it was 0.231 (inactive); in assay [7], 0.0174. Also, the z-score in [8] is -0.0277 (inactive); in [9], 0.918 (inactive); in assay [10], 0.84; in assay [11], 0.593; in [12], -0.136; in assay [13], 0.558. Besides, the z-score in [14] was -0.0617; in assay [15] it was 0.662; in [16], 2.02; in assay [17], 1.09 (inactive); in assay [18], -0.482; in [19], 0.133. For the same compound, the z-score in [20] is -0.613 (inactive). The composite z-score in assay [2] was -0.0186.
For the compound `C=C(C(=O)CC[C@@H](OC(=O)c1cccnc1)c1ccc(OCCO)cc1)C(C)C`, the z-score in assay [1] was -1.07 (inactive); in assay [3], 3.66 (inactive); in assay [4], 2.48 (inactive); in assay [5], -6.06 (inactive); in assay [6] it was 0.822 (inactive); in assay [7] it was -0.917. Further, the z-score is -4.23 (inactive) in assay [8]; -1.19 (inactive) in assay [9]; -1.6 in assay [10]; -1.9 in [11]; -1.63 in assay [12]; -3.17 in assay [13]. Also, the z-score in assay [14] was -3.39; in assay [15], -1.9; in [16], -0.959; in [17] it was -0.0274 (inactive); in assay [18] it was -0.304; in assay [19] it was -1.41. The z-score in [20] was -1.34 (inactive). Also, the composite z-score in assay [2] turned out to be 0.0043.
For the compound `[N-]=[N+]=NCc1ccccc1C[C@]1(C(=O)N2CCOCC2)N=C(c2ccc(OCCCO)cc2)O[C@H]1c1ccccc1`, the z-score in assay [1] was 1.07 (inactive); in assay [3], 29.4 (active); in assay [4], 24.2 (active); in [5] it was 0.785 (inactive); in assay [6], 1.5 (inactive); in assay [7], 1.57. Moreover, the z-score in assay [8] is -1.95 (inactive); in assay [9], -0.399 (inactive); in assay [10], -1.32; in [11], -0.55; in [12] it was -0.0649; in [13], -1.56. Also, the z-score in [14] was -2.06; in [15] it was -4.4; in [16], -0.155; in [17] it was -0.296 (inactive); in [18], -1.16; in assay [19], -2.08. For the same compound, the z-score in assay [20] was -0.832 (inactive). Further, in assay [2], the composite z-score was 0.208.
